This passage reports relative growth results from the supplement of paper PMC12067926.

In the assay the test system is Bacillus 1 (Bacillus foraminis). Description: relative growth (AUC of 72 h growth curve relative to DMSO control, dAUC) (ratio); higher = more growth (less inhibition), active = hit call of the paper. The note with it: 20 µM. As for the experimental part: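 Environmental bacterial isolates (Iceland stream sediment and Silwood Park soil) and whole stream-sediment communities were grown in LB from a 1:100 dilution with each pesticide at 20 µM (1% DMSO). A600 was read hourly for 72 h and the area under a spline-fitted growth curve (AUC) was computed. dAUC is the mean AUC of 3 biological replicates divided by the mean AUC of the DMSO controls. Significance was tested by Dunnett's test against the DMSO control.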
`COC(=O)N(C(=O)N1CO[C@@]2(C(=O)OC)Cc3cc(Cl)ccc3C2=N1)c1ccc(OC(F)(F)F)cc1`: the relative growth is 1 (inactive).

Regarding `CC1(C)[C@H](/C=C(\Cl)C(F)(F)F)[C@@H]1C(=O)OC(C#N)c1cccc(Oc2ccccc2)c1` (stereo not given in full), the relative growth is 1.05 (inactive). The value for `COP(=S)(OC)Oc1ccc(SC)c(C)c1` was 0.995 (inactive). As for `CNC(=O)Oc1cccc(/N=C/N(C)C)c1`, the figure is 0.983 (inactive). As for `CON(C)C(=O)Nc1ccc(Cl)c(Cl)c1`, the figure is 1.04 (inactive); as for `CN/C(=N\[N+](=O)[O-])NCc1cnc(Cl)s1`, 1.03 (inactive). Regarding `CCc1cccc(C)c1N(C(=O)CCl)[C@@H](C)COC`, the relative growth is 1.06 (inactive). As for `CC(C)N1C(=O)c2ccccc2NS1(=O)=O`, the figure is 1.01 (inactive). The value for `O=C(Nc1ccccc1-c1ccc(Cl)cc1)c1cccnc1Cl` was 1.01 (inactive); that for `O=[N+]([O-])/N=C1\NCCN1Cc1ccc(Cl)nc1` was 1.06 (inactive); that for `Cc1cc(C(F)(C(F)(F)F)C(F)(F)F)ccc1NC(=O)c1cccc(I)c1C(=O)NC(C)(C)CS(C)(=O)=O` was 1.16 (inactive). The value for `COCC(=O)N(c1c(C)cccc1C)[C@H](C)C(=O)OC` was 1.06 (inactive); that for `CN/C(=N/CC1CCOC1)N[N+](=O)[O-]` (stereo not given) was 1.11 (inactive). As to `CNC(=O)/C=C(\C)OP(=O)(OC)OC`, the relative growth is 0.96 (inactive). For the compound `CCOP(=S)(OCC)Oc1nc(Cl)c(Cl)cc1Cl`, the relative growth was 1.07 (inactive). With `CCCSP(=O)(OCC)Oc1ccc(Br)cc1Cl` (stereo not given), the relative growth is 1.07 (inactive). The value for `CCOC(=O)OC1=C(c2cc(C)ccc2C)C(=O)N[C@]12CC[C@@H](OC)CC2` was 1.03 (inactive); that for `Cc1cccc2sc3nncn3c12` was 1.03 (inactive); that for `N#Cc1c[nH]cc1-c1cccc2c1OC(F)(F)O2` was 0.935 (inactive). As for `COc1ccc(-c2ccccc2)cc1NNC(=O)OC(C)C`, the figure is 1.03 (inactive); as for `O=C(NC(=O)c1c(F)cccc1F)Nc1ccc(OC(F)(F)C(F)OC(F)(F)F)c(Cl)c1` (stereo not given), 0.942 (inactive). The value for `COc1cc(OC)nc(NC(=O)NS(=O)(=O)c2ncccc2C(=O)N(C)C)n1` was 1.08 (inactive); that for `N#Cc1c(Cl)c(Cl)c(Cl)c(C#N)c1Cl` was 0.955 (inactive); that for `O=C1C=C(N(Cc2ccc(Cl)nc2)CC(F)F)CO1` was 0.945 (inactive). Turning to `Cc1ccc(/N=C/N(C)/C=N/c2ccc(C)cc2C)c(C)c1`, the relative growth was 1.01 (inactive).

On to `CC(C)CC(C)c1sccc1NC(=O)c1cn(C)nc1C(F)(F)F` (stereo not given), for which the relative growth was 0.959 (inactive). With `C#CCN1C(=O)COc2cc(F)c(N3C(=O)C4=C(CCCC4)C3=O)cc21`, the relative growth was 1.14 (inactive). On to `CC1(C)C(C=C(Cl)Cl)C1C(=O)OC(C#N)c1cccc(Oc2ccccc2)c1` (stereo not given), for which the relative growth was 1.11 (inactive). The value for `CCCCN(CCCC)SN(C)C(=O)Oc1cccc2c1OC(C)(C)C2` was 1.03 (inactive); that for `C[N+](C)(C)CCCl` was 0.969 (inactive). Take `Clc1ccc(C(c2ccc(Cl)cc2)C(Cl)(Cl)Cl)cc1`: the relative growth was 1.06 (inactive). Regarding `CNC(=O)c1cc(C#N)cc(C)c1NC(=O)c1cc(Br)nn1-c1ncccc1Cl`, the relative growth was 0.935 (inactive). The value for `COP(N)(=O)SC` (stereo not given) was 0.871 (inactive). The value for `O=C(NC(=O)c1c(F)cccc1F)Nc1ccc(Cl)cc1` was 1.05 (inactive). As for `O=[N+]([O-])c1cc(C(F)(F)F)c(Cl)c([N+](=O)[O-])c1Nc1ncc(C(F)(F)F)cc1Cl`, the figure is 0.0375 (active); as for `O=C1C2CC=CCC2C(=O)N1SC(Cl)(Cl)Cl` (stereo not given), 0.939 (inactive). Take `CNC(=O)Oc1cccc2ccccc12`: the relative growth was 1.05 (inactive).

`COc1ncc(F)c2nc(S(=O)(=O)Nc3c(F)cccc3F)nn12`: the relative growth is 1.06 (inactive). As to `O=C(O)CNCP(=O)(O)O`, the relative growth was 1.04 (inactive).

With `Cc1cc(C(C#N)c2ccc(Cl)cc2)c(Cl)cc1NC(=O)c1cc(I)cc(I)c1O` (stereo not given), the relative growth is 0.695 (inactive).
